Tests used:
Experiment in all cases: log2 ratio of Biotin-Ahx-Ub-VS probe labelling (fragment/DMSO); higher = less target engagement (more negative = stronger competition), active = hit call of the paper (q ≤ 0.05, log2 ratio ≤ -1)
Conditions in all cases: compound concentration: 200 uM; treatment time: 3 h
USP9X = USP9X (UniProt Q93008)
Outline: (§1)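 HEK293T lysate in Tris/CHAPS/IGEPAL buffer with protease inhibitors (495 µg per sample) was given fragment at 200 µM or vehicle for 3 h, in triplicate. It then received Biotin-Ahx-Ub-VS at 0.5 µM final for 1 h. Labelled DUBs were NeutrAvidin-enriched, digested with LysC and trypsin, and run by diaPASEF LC-MS/MS. Values are average log2 fragment/vehicle ratios by unpaired t-test on global-median-normalised Spectronaut quantities of proteins with ≥2 unique peptides.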

UniProt O00487 = biological target: UniProt O00487
Outline: as §1

UniProt O00507 = biological target: UniProt O00507
Outline: as §1

UniProt P51784 = biological target: UniProt P51784
Outline: as §1

UniProt Q5T2D3 = biological target: T1, UniProt Q5T2D3
T1 sequence (whole entry): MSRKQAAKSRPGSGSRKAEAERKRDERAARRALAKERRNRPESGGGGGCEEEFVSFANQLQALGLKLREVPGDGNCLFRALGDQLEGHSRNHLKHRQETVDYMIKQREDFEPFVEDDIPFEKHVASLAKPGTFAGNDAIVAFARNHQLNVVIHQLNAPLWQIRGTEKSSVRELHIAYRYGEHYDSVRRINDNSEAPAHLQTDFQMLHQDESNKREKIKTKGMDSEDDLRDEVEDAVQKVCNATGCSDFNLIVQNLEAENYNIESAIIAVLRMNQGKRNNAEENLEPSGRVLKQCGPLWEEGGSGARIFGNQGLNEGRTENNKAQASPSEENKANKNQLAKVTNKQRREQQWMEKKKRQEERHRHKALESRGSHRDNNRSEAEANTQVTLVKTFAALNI
Outline: as §1

UniProt Q8TE49 = biological target: T2, UniProt Q8TE49
T2 sequence (whole entry): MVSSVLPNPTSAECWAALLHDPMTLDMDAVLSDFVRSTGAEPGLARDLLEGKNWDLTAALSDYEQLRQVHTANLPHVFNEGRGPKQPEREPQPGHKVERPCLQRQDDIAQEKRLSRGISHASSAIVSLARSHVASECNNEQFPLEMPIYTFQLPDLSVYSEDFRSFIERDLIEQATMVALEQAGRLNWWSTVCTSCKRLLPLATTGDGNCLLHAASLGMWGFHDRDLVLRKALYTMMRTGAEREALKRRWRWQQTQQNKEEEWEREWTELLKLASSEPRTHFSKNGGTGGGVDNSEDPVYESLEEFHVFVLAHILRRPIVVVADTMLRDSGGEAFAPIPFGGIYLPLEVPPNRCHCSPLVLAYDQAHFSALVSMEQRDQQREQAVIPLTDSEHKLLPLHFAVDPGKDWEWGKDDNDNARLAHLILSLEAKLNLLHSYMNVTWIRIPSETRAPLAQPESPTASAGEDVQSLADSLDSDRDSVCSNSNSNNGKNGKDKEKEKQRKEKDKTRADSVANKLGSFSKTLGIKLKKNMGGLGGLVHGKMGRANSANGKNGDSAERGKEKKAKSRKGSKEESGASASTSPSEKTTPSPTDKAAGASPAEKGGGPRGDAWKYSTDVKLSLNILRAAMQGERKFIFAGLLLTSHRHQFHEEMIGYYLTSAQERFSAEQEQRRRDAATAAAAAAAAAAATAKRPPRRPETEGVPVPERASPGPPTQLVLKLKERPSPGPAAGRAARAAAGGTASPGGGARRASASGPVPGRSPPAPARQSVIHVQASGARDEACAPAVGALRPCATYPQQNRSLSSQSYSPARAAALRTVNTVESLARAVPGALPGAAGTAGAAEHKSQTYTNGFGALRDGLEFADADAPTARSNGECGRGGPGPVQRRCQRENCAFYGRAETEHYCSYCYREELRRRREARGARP
Outline: as §1

UniProt Q9P2H5 = biological target: T3, UniProt Q9P2H5
T3 sequence (whole entry): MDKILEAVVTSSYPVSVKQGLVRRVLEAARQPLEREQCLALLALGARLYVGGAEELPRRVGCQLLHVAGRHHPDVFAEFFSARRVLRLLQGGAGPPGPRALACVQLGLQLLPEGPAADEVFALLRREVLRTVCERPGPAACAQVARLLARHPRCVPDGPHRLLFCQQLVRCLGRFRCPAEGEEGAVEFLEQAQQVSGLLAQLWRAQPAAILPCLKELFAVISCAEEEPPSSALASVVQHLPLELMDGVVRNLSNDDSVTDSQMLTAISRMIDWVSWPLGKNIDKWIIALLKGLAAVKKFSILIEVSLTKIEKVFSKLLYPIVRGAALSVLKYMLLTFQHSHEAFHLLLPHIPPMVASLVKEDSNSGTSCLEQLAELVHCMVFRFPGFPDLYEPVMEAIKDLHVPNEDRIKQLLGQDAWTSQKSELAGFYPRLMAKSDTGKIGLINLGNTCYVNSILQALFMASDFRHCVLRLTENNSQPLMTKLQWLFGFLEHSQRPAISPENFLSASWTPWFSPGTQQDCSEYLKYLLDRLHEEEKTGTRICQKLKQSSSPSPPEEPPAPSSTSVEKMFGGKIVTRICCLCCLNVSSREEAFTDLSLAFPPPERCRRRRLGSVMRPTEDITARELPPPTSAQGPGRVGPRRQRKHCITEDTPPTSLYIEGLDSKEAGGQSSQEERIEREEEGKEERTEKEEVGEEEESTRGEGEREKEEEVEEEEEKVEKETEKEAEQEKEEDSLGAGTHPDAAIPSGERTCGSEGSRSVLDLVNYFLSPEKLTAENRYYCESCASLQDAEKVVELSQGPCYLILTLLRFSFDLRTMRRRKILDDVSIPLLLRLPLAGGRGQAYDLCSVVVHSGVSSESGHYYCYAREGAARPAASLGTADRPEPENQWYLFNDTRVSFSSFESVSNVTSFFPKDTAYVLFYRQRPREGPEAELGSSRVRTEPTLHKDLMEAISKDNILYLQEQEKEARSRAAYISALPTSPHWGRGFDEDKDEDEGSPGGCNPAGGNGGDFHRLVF
Outline: as §1

UniProt Q9UGI0 = biological target: T4, UniProt Q9UGI0
T4 sequence (whole entry): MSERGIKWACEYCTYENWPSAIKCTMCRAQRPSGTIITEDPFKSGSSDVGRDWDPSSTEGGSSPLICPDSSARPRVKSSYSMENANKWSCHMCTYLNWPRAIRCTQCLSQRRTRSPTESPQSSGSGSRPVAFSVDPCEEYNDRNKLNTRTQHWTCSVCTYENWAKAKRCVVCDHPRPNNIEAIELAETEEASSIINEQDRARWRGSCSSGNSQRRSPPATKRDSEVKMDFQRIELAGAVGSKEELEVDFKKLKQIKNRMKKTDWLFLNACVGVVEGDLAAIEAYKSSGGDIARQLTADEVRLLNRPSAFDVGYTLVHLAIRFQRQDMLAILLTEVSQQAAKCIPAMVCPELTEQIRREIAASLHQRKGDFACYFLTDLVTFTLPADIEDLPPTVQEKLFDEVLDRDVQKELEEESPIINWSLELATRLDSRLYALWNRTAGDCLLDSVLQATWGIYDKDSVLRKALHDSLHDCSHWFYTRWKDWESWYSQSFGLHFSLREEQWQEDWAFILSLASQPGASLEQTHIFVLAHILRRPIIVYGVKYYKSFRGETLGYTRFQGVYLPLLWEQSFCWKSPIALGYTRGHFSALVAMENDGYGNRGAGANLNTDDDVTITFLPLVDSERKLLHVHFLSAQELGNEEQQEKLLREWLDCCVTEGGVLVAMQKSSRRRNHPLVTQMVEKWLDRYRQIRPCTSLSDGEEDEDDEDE
Outline: as §1

YOD1 = biological target: T5, YOD1 (UniProt Q5VVQ6)
T5 sequence (whole entry): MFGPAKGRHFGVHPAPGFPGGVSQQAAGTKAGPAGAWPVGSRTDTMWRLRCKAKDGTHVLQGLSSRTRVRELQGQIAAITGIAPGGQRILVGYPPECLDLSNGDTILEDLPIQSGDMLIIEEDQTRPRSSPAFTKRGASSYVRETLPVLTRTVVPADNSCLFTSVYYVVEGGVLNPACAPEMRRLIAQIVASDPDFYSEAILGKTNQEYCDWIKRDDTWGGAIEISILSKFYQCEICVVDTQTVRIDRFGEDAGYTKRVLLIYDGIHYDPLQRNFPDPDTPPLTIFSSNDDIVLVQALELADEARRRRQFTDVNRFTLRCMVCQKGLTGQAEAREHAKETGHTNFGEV
Outline: as §1

Measured: log2 ratio of Biotin-Ahx-Ub-VS probe labelling

Sequence of USP9X (Q93008 whole entry, the tested form may be a part): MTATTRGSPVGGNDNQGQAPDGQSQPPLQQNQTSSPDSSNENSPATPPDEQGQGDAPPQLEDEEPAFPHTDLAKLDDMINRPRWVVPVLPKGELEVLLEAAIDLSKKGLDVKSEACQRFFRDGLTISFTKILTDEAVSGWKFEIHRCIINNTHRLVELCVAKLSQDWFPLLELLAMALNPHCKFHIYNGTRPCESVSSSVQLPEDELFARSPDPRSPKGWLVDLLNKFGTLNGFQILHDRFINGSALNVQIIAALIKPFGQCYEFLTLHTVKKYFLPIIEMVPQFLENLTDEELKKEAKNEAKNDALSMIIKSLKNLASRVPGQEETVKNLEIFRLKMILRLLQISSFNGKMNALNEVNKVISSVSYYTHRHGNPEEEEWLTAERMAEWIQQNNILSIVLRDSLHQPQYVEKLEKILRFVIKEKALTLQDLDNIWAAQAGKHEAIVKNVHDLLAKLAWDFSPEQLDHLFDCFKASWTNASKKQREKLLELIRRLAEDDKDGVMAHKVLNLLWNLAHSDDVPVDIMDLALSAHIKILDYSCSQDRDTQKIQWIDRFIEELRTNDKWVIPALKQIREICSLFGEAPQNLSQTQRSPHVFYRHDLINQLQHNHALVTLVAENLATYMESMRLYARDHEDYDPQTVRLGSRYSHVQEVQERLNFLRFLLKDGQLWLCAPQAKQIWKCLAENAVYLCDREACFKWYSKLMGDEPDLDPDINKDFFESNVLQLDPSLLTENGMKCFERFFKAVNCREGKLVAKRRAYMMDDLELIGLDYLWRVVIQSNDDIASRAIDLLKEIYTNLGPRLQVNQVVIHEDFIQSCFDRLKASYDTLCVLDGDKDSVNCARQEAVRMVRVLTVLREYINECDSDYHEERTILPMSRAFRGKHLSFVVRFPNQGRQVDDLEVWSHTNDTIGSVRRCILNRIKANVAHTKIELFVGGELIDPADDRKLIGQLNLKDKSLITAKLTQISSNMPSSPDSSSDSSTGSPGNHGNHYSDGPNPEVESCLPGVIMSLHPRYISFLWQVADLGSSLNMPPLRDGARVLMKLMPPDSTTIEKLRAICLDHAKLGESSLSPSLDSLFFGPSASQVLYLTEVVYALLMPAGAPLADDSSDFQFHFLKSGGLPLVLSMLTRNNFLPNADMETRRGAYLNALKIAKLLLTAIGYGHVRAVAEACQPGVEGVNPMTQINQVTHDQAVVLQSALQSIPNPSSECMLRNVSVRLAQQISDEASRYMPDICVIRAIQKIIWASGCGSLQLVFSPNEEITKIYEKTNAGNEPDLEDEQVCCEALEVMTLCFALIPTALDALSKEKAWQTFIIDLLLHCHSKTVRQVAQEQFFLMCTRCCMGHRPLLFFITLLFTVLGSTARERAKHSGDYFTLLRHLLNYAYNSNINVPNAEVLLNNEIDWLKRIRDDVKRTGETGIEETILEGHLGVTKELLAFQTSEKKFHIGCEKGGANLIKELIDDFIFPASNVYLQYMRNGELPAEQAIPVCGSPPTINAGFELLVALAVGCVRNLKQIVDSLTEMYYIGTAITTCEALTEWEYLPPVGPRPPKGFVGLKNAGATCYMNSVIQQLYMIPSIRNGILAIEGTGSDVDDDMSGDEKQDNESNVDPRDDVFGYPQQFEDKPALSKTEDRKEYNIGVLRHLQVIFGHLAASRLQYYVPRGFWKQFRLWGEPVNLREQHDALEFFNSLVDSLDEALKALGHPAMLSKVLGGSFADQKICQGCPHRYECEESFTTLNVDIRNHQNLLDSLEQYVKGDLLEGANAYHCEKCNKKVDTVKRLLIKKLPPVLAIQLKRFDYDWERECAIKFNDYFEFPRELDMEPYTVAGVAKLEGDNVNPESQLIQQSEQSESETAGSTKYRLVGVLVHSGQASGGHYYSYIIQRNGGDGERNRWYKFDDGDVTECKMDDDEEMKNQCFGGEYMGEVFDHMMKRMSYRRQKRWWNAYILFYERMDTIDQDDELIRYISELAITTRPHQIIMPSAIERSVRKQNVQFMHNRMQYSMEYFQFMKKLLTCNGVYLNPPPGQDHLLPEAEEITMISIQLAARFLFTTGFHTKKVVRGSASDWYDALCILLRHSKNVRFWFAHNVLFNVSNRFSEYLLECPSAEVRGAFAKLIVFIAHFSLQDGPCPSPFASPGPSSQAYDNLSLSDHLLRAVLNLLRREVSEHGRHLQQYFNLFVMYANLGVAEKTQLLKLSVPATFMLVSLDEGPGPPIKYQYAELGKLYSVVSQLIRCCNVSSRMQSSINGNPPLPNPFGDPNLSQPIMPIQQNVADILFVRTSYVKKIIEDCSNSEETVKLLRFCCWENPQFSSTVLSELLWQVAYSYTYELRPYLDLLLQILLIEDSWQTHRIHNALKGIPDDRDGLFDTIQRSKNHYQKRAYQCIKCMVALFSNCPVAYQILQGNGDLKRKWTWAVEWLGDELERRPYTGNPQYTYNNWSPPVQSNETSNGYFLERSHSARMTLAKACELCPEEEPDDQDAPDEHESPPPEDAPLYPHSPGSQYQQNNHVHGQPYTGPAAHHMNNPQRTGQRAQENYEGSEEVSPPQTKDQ
Sequence of UniProt O00507 (O00507 whole entry): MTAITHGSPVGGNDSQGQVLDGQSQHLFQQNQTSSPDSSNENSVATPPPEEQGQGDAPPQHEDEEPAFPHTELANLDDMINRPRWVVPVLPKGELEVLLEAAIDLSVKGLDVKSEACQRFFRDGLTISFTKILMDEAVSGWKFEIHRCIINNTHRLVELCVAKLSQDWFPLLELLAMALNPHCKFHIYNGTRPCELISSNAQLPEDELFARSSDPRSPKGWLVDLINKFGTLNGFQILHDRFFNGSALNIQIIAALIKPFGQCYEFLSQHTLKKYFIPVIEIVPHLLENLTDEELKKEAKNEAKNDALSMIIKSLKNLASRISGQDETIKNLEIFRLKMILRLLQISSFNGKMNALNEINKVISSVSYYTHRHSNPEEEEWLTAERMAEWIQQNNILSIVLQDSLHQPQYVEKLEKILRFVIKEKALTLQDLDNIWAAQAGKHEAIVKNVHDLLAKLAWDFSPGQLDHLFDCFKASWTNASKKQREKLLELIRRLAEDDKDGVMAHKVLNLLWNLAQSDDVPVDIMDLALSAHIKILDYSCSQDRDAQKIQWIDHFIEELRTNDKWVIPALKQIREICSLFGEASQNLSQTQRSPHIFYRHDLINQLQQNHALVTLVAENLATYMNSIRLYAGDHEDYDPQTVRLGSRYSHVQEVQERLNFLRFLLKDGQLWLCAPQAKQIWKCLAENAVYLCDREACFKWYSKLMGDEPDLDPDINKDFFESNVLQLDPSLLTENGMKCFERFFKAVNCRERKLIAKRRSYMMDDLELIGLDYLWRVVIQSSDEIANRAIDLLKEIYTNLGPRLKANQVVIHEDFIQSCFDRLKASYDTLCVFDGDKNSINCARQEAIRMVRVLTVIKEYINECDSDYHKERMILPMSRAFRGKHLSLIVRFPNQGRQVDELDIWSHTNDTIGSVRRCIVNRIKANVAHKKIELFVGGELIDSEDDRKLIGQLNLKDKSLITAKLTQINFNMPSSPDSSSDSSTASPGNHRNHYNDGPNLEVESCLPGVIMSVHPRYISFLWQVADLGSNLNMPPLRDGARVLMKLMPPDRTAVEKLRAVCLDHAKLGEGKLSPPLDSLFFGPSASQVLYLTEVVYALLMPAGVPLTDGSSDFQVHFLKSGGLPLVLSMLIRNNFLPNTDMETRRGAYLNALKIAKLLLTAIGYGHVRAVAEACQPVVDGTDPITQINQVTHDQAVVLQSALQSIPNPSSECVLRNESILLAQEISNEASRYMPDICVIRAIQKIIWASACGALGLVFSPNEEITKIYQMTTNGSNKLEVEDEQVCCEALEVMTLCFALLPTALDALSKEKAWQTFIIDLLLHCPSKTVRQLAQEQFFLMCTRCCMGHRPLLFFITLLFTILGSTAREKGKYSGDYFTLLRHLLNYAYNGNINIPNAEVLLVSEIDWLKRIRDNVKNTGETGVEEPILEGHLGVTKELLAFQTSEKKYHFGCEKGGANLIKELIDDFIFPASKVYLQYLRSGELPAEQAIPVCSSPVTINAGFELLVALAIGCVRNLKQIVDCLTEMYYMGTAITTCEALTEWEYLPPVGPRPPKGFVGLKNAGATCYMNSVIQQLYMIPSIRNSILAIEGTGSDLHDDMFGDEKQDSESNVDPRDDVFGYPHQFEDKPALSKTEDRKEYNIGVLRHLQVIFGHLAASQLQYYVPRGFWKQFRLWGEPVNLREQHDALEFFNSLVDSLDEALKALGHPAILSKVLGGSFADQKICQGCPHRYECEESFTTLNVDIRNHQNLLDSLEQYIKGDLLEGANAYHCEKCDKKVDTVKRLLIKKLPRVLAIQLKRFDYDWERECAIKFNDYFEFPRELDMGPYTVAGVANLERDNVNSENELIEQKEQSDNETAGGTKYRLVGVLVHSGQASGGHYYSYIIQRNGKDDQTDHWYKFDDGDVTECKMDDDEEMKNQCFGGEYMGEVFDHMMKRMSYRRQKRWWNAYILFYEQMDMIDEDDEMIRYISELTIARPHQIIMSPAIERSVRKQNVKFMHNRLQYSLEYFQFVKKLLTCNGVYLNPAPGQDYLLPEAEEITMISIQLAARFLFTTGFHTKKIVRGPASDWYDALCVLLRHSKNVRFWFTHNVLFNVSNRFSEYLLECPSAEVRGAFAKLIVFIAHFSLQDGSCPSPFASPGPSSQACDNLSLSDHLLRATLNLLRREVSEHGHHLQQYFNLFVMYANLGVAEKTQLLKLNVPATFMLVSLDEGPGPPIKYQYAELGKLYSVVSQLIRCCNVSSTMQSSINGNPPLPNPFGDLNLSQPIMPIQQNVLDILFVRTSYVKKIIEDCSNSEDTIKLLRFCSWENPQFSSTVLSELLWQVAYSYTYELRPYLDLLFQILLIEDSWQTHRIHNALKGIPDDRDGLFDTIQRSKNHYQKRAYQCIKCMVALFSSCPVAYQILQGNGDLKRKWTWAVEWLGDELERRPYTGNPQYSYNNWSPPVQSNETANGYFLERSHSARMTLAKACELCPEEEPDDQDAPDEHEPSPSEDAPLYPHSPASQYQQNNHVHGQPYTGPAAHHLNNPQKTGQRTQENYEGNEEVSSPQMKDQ

O=C(CCl)N1CCc2sccc2C1
inactive: USP9X -0.286 | UniProt O00487 0.0182 | UniProt O00507 -0.0149 | UniProt P51784 -0.207 | UniProt Q5T2D3 -0.075 | UniProt Q9P2H5 -0.371 | YOD1 -0.00804
active: UniProt Q8TE49 -1.18 | UniProt Q9UGI0 -1.9

— the supplement of paper PMC11732987, “Enantioselective OTUD7B fragment discovery through chemoproteomics screening and high-throughput optimisation” (Communications Chemistry, 2025)
